Results filed as inconclusive are left out. Entries that show only a call come without a potency. Calls of active or inactive are those of the source. Unless noted, calls follow the shape of the full dose curve.
Key:
[1] = qHTS assay to identify small molecule antagonists of the sonic hedgehog signaling (Shh) pathway (AID 1259369); also: nearly all actives have a fitted effect of over 45% in size; also: potency is read from the fitted curve at half-maximal effect
Outline: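 NIH/3T3-derived 3T3Gli1-Luc cells with stably integrated Gli1-Luc reporter were preincubated 4hr at 37 C, then given compounds in DMSO plus Shh conditioned medium and incubated 24hr. Firefly luciferase luminescence read after 30min reagent at room temperature.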

[2] = qHTS assay to identify small molecule agonists of the androgen receptor (AR) signaling pathway in the presence of an antagonist - cell viability counter screen (AID 1259379; active = well fitted curve in the direction sought with a large enough effect in the repeat runs; an effect the other way counts as inactive or inconclusive; also: nearly all actives have a fitted effect of over 25% in size; also: potency is read from the fitted curve at half-maximal effect)
Outline: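 MDA-kb2 human breast carcinoma cells (stable MMTV-luciferase, AR/GR responsive) were seeded 3,000 cells/well, pre-incubated 5 hr at 37C without CO2, then given 3.0uM nilutamide and compounds at 15 concentrations for 16 hr. Viability was read by CellTiter-Fluor fluorescence.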

[3] = qHTS assay to identify small molecule agonists of the estrogen receptor beta (ER-beta) signaling pathway - cell viability counter screen (AID 1259380; active = well fitted curve in the direction sought with a large enough effect in the repeat runs; an effect the other way counts as inactive or inconclusive; also: nearly all actives have a fitted effect of over 30% in size; also: potency is read from the fitted curve at half-maximal effect)
Outline: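 ER-beta-UAS-bla HEK293T cells in medium with 2% charcoal-stripped FBS were preincubated 6 hr at 37C, dosed with compound in DMSO for 16 hr, then after the bla read, CellTiter-Glo was added for 30 min at room temperature; luminescence recorded.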

[4] = qHTS assay to identify small molecule agonists or antagonists of the thyroid stimulating hormone receptor (TSHR) signaling pathway - wild type cell line counter screen (AID 1259384)
Outline: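 Wild-type HEK293 cells were plated 18 h at 37 C/5% CO2, pin-dosed with compound plus Ro20-1724 medium, held 30 min at room temperature, then given cAMP-d2 and anti-cAMP-cryptate; fluorescence was read after 1 h. Fifteen concentrations, triplicate.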

[5] = qHTS assay to identify small molecule agonists of the estrogen receptor alpha (ER-alpha) signaling pathway in the presence of an antagonist - cell viability counter screen (AID 1259386; active = well fitted curve in the direction sought with a large enough effect in the repeat runs; an effect the other way counts as inactive or inconclusive;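 also: cells exposed to compounds for 22 h at 37 °C before the viability read; nearly all actives have a fitted effect of over 30% in size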; also: potency is read from the fitted curve at half-maximal effect)
Outline: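 VM7Luc4E2 cells (endogenous full-length ER-alpha, 4×ERE-luciferase) were held 5 days in phenol red-free medium with 10% charcoal-stripped FBS, plated, then given 10.0nM ICI-182,780 and compounds at 15 concentrations for 22hr at 37C; viability read by CellTiter-Fluor fluorescence.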

[6] = target: Progesterone receptor (Homo sapiens) (UniProt P06401); assay: qHTS assay to identify small molecule antagonists of the progesterone receptor (PR) signaling pathway (AID 1346795; active = well fitted inhibition curve with a large enough effect in the signal ratio in the repeat runs, not every such curve was filed as active; the % refers to the signal ratio; also: potency is read from the fitted curve at half-maximal effect)
Sequence of Progesterone receptor (Homo sapiens) (P06401 whole entry, looked up): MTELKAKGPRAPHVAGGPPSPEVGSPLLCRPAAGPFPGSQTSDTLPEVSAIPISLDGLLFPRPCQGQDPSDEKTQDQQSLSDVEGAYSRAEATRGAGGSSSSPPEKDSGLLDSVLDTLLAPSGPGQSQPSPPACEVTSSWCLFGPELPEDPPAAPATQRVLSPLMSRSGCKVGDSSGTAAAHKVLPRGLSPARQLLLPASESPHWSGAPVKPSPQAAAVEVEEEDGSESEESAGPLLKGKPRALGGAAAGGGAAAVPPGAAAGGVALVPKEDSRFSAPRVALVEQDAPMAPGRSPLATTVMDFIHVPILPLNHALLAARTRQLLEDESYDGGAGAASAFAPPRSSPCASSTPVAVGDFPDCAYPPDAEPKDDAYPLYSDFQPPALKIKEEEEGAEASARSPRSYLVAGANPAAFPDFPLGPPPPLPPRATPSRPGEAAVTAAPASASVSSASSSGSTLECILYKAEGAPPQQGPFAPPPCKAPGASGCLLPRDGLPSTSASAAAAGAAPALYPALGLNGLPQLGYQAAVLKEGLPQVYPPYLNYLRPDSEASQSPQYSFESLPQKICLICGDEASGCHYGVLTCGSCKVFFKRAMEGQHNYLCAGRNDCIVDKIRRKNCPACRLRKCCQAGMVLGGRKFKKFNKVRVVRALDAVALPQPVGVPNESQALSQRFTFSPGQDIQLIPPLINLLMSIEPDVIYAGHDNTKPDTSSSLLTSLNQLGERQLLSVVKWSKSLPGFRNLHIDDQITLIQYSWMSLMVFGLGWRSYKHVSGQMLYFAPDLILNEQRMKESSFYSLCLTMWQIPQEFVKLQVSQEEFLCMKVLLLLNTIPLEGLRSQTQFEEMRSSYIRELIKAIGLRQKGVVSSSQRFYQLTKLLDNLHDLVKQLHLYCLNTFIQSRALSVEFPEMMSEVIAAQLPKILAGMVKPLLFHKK
Outline: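 Antagonist mode: compounds tested against 1 nM (final) promegestone stimulation in HEK293T cells expressing PR-UAS-bla reporter, 16 hr at 37C, 5% CO2; beta-lactamase activity detected via B/G FRET substrate after 2 hr at room temperature.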

[7] = qHTS assay to identify small molecule antagonists of the progesterone receptor (PR) signaling pathway - cell viability counter screen (AID 1346798; active = well fitted curve in the direction sought with a large enough effect in the repeat runs; an effect the other way counts as inactive or inconclusive; also: nearly all actives have a fitted effect of over 50% in size; also: potency is read from the fitted curve at half-maximal effect)
Outline: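 Counter screen for cytotoxicity: viability of PR-UAS-bla HEK293T cells was measured with CellTiter-Glo luminescence following 16 hr compound exposure in the presence of R5020.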

[8] = qHTS assay to identify small molecule agonists of the progesterone receptor (PR) signaling pathway - cell viability counter screen (AID 1346799); also: nearly all actives have a fitted effect of over 45% in size; also: potency is read from the fitted curve at half-maximal effect
Outline: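 Cells (PR-UAS-bla HEK293T) are plated at 3,000/well in 2% charcoal-stripped FBS medium, rested 6 hr, dosed and incubated 16 hr at 37C. CellTiter-Glo is then added and luminescence measured after 30 min at room temperature.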

[9] = qHTS assay to identify small molecule antagonists of the TGF-beta/Smad signaling pathway - cell viability counter screen (AID 1346824; active = well fitted curve in the direction sought with a large enough effect in the repeat runs; an effect the other way counts as inactive or inconclusive; also: nearly all actives have a fitted effect of over 50% in size; also: potency is read from the fitted curve at half-maximal effect)
Outline: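 SBE-bla HEK 293T cells were plated overnight at 37 C, then given compounds in DMSO plus TGF-beta1 (added as 0.25 ng/mL solution) for 5 hr. After the bla read, CellTiter-Glo was added to the same wells and luminescence read after 30 min at room temperature.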

[10] = target: Thyrotropin-releasing hormone receptor (Homo sapiens) (UniProt P34981); assay: qHTS assay to identify small molecule antagonists of the thyrotropin-releasing hormone receptor (TRHR) signaling pathway (AID 1346877; active = well fitted inhibition curve with a large enough effect in the repeat runs, not every such curve was filed as active; also: potency is read from the fitted curve at half-maximal effect)
Sequence of Thyrotropin-releasing hormone receptor (Homo sapiens) (P34981 whole entry, looked up): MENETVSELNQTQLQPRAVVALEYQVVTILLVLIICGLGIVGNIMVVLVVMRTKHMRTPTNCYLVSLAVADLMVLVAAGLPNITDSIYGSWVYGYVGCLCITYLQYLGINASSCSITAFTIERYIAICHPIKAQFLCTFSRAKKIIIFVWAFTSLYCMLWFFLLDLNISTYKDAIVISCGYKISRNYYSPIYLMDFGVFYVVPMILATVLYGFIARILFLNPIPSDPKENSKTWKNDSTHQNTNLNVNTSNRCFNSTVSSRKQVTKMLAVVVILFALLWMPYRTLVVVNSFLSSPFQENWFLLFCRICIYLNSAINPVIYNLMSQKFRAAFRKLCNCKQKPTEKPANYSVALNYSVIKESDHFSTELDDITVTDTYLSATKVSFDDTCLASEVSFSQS
Outline: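 TRHR-expressing HEK293 cells were seeded, cultured 18 h at 37 °C, then loaded with calcium dye for 2 h. Compounds were pre-incubated 5 min at room temperature before 1 nM TRH (final) was added, and kinetic fluorescence was recorded for 3 min.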

[11] = target: Thyrotropin-releasing hormone receptor (Homo sapiens) (UniProt P34981); assay: qHTS assay to identify small molecule agonists of the thyrotropin-releasing hormone receptor (TRHR) signaling pathway (AID 1346891); also: potency is read from the fitted curve at half-maximal effect; as to activation: series mostly up to about 58 µM
Outline: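 Cells: TRHR-Hek293, seeded and incubated 18 h. Dye loading: 2 h at 37 °C. Compound added from DMSO stock by pin tool. Read-out: kinetic calcium fluorescence over 3 min.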

[12] = target: Androgen receptor (Homo sapiens) (UniProt P10275); assay: qHTS assay to identify small molecule agonists of the androgen receptor (AR) signaling pathway in the presence of an antagonist (AID 1259381); also: nearly all actives have a fitted effect of over 15% in size
Sequence of Androgen receptor (Homo sapiens) (P10275 whole entry, looked up): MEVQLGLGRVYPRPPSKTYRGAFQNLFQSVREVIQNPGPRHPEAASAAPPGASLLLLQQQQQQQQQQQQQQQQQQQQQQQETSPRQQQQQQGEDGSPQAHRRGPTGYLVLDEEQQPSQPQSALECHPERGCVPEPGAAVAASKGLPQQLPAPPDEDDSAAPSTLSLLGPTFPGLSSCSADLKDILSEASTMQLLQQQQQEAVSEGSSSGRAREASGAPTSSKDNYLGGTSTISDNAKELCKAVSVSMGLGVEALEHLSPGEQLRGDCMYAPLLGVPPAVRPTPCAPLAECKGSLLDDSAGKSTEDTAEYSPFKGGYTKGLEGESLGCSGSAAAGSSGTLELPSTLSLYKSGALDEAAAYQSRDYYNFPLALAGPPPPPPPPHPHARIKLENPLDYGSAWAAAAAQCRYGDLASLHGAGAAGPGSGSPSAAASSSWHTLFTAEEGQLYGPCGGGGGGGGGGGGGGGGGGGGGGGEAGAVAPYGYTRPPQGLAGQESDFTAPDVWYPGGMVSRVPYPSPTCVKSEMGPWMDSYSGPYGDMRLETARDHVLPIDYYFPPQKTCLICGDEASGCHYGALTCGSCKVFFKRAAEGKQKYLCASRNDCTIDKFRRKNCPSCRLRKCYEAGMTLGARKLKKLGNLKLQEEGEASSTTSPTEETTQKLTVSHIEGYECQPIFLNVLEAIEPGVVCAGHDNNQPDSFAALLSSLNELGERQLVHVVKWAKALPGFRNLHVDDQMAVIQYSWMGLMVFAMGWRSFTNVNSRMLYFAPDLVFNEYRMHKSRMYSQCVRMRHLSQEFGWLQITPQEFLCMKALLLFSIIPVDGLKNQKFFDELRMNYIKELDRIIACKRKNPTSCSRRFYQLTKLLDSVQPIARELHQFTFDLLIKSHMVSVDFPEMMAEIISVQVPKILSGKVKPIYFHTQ
Outline: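 MDA-kb2 human breast carcinoma cells carrying an MMTV-luciferase reporter (AR- and GR-responsive) were treated with compounds at 15 concentrations plus 3.0uM final nilutamide for 16hr at 37C without CO2; luminescence was read after ONE-Glo addition.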

[13] = qHTS assay to identify small molecule antagonists of the estrogen receptor beta (ER-beta) signaling pathway - cell viability counter screen (AID 1259382; active = well fitted curve in the direction sought with a large enough effect in the repeat runs; an effect the other way counts as inactive or inconclusive; also: series mostly up to about 92 µM; nearly all actives have a fitted effect of over 55% in size)
Outline: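 ER-beta-UAS-bla HEK293T cells (2,000/well, 2% charcoal-stripped FBS) were pre-incubated 6 hr at 37C, then given compound plus 1nM final 17-beta-estradiol for 16 hr. Viability was read in the same wells by CellTiter-Glo luminescence after 30 min at room temperature.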

[14] = target: Estrogen receptor (Homo sapiens) (UniProt P03372); assay: qHTS assay to identify small molecule agonists of the estrogen receptor alpha (ER-alpha) signaling pathway in the presence of an antagonist (AID 1259383); also: nearly all actives have a fitted effect of over 15% in size; also: potency is read from the fitted curve at half-maximal effect; as to activation: top concentration of the series differs between compounds
Sequence of Estrogen receptor (Homo sapiens) (P03372 whole entry, looked up): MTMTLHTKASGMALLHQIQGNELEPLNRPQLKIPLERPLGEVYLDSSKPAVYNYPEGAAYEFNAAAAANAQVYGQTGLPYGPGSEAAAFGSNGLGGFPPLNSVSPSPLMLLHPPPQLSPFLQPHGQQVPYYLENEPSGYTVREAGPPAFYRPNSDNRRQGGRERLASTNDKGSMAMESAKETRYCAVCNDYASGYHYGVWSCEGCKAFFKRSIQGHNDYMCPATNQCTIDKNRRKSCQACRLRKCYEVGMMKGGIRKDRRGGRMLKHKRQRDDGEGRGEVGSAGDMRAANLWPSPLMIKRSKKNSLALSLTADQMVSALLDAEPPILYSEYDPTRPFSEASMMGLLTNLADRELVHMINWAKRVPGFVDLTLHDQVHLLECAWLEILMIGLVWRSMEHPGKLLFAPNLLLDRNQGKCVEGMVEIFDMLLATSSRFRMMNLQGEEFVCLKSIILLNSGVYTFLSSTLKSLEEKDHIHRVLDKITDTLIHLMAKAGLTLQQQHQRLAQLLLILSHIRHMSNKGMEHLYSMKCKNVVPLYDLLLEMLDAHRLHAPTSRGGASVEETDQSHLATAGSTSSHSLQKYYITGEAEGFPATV
Outline: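 VM7Luc4E2 cells (endogenous full-length ER-alpha, 4×ERE-luciferase) were precultured 5 days in phenol red-free medium with 10% charcoal-stripped FBS, given 10.0nM ICI-182,780 (final), then treated with compounds at 15 concentrations for 22hr at 37C; luminescence read with ONE-Glo.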

[15] = target: Thyrotropin receptor (Homo sapiens) (UniProt P16473); assay: qHTS assay to identify small molecule antagonists of the thyroid stimulating hormone receptor (TSHR) signaling pathway (AID 1259385); also: nearly all actives have a fitted effect of over 20% in size; also: potency is read from the fitted curve at half-maximal effect
Sequence of Thyrotropin receptor (Homo sapiens) (P16473 whole entry, looked up): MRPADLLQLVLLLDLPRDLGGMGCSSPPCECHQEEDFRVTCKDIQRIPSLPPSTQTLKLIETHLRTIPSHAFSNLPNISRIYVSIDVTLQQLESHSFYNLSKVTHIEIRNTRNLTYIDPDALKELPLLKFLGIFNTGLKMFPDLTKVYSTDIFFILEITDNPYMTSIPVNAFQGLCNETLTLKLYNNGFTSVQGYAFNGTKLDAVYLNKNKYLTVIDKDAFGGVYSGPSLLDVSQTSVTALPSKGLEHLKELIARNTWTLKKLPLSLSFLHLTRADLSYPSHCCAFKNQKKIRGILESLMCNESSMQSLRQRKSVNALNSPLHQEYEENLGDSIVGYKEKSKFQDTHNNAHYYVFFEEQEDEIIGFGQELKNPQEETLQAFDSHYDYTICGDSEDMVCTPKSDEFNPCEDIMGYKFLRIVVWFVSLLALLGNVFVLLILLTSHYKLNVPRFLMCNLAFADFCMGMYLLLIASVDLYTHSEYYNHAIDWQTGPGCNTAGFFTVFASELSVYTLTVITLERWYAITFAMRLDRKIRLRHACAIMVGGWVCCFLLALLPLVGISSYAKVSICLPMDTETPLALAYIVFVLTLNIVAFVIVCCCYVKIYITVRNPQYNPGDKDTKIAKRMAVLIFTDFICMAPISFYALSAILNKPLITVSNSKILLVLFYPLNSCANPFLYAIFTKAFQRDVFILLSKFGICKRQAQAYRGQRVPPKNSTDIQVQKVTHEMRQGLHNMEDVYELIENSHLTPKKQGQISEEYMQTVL
Outline: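 TSHR-HEK293 cells were plated and held 18 h at 37C/5% CO2, then given compound plus Ro20-1724 and stimulated with TSH at 1.5 ng/mL final. After 30 min at room temperature, cAMP was detected with cAMP-d2/anti-cAMP-cryptate (1 h) by fluorescence.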

[16] = qHTS assay to identify small molecule agonists of the TGF-beta/Smad signaling pathway - cell viability counter screen (AID 1346829; active = well fitted curve in the direction sought with a large enough effect in the repeat runs; an effect the other way counts as inactive or inconclusive; also: nearly all actives have a fitted effect of over 45% in size; also: potency is read from the fitted curve at half-maximal effect)
Outline: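 Compound-treated SBE-bla HEK 293T cells (5 hr, 37 C) were assessed for viability with CellTiter-Glo in parallel with the reporter read.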

[17] = qHTS assay to identify small molecule agonists of the TGF-beta/Smad signaling pathway (AID 1346859; active = well fitted activation curve with a large enough effect in the signal ratio in the repeat runs, not every such curve was filed as active; the % refers to the signal ratio; also: series mostly up to about 77 µM)
Outline: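 Reporter line: HEK 293T with stably integrated SBE-controlled beta-lactamase. Compound exposure lasts 5 hr at 37 C and 5% CO2; substrate loading follows for 2 hr at room temperature, with emission read at 460 and 530 nm.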

[18] = target: Progesterone receptor (Homo sapiens) (UniProt P06401); assay: qHTS assay to identify small molecule agonists of the progesterone receptor (PR) signaling pathway (AID 1346784); also: nearly all actives have a fitted effect of over 30% in size; also: potency is read from the fitted curve at half-maximal effect
Outline: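 Cells (PR-UAS-bla HEK 293T, GripTite) were plated in assay medium containing 2% charcoal-stripped FBS and incubated 6 hr. Test compounds in DMSO were added for 16 hr at 37C. FRET substrate was then loaded for 2 hr at room temperature before fluorescence reading.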

[19] = target: Estrogen receptor beta (Homo sapiens) (UniProt Q92731); assay: qHTS assay to identify small molecule agonists of the estrogen receptor beta (ER-beta) signaling pathway (AID 1259377; active = well fitted activation curve with a large enough effect in the signal ratio in the repeat runs, not every such curve was filed as active; the % refers to the signal ratio)
Sequence of Estrogen receptor beta (Homo sapiens) (Q92731 whole entry, looked up, the tested form may be a part): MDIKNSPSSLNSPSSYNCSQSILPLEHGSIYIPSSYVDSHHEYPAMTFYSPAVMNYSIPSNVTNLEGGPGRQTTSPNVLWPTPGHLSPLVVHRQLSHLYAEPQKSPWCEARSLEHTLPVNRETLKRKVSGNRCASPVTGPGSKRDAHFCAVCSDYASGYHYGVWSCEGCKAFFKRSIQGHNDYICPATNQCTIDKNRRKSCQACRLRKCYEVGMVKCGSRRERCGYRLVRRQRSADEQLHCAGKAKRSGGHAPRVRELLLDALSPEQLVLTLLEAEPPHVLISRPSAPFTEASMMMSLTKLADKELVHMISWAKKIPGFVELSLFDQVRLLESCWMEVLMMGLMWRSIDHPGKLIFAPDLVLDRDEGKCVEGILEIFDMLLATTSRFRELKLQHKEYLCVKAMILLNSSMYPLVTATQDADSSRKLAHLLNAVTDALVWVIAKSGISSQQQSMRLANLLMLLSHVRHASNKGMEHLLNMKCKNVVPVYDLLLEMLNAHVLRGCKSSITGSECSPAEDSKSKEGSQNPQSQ
Outline: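 Agonist mode cell assay in GripTite HEK293T cells expressing an ER-beta fusion that drives beta-lactamase from an Upstream Activator Sequence; 16 hr compound exposure at 37C, then 2 h LiveBLAzer B/G FRET substrate at room temperature, fluorescence read-out.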

[20] = target: Estrogen receptor beta (Homo sapiens) (UniProt Q92731); assay: qHTS assay to identify small molecule antagonists of the estrogen receptor beta (ER-beta) signaling pathway (AID 1259378; active = well fitted inhibition curve with a large enough effect in the signal ratio in the repeat runs, not every such curve was filed as active; the % refers to the signal ratio; also: potency is read from the fitted curve at half-maximal effect)
Outline: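 ER-beta-UAS-bla HEK293T (GripTite) cells in 2% charcoal-stripped FBS medium were preincubated 6 hr at 37C, dosed with compound, then stimulated with 1 nM E2 (final) for 16 hr; beta-lactamase reporter read by B/G FRET fluorescence after 2 hr substrate loading.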

Compound: C=C(C)C(=O)[O][Sn]([CH2]CCC)([CH2]CCC)[CH2]CCC
- Potency [1]: 0.217 µM (active)
- Potency [2]: 1.72 µM (active)
- Potency [3]: 1.37 µM (active)
- Potency [4]: inactive
- Potency [5]: 8.63 µM (active)
- Potency [6]: 1.09 µM (active)
- Potency [7]: 3.44 µM (active)
- Potency [8]: 2.17 µM (active)
- Potency [9]: 1.38 µM (active)
- Potency [10]: 2.69 µM (active)
- Potency [11]: 11 µM (active)

Compound: CC(Cc1ccccc1)N(C)Cc1ccco1 (configuration not stated)
- Potency [1]: inactive
- Potency [3]: inactive
- Potency [12]: inactive
- Potency [13]: inactive
- Potency [14]: inactive
- Potency [4]: inactive
- Potency [15]: inactive
- Potency [5]: inactive
- Potency [7]: inactive
- Potency [8]: inactive
- Potency [9]: inactive
- Potency [16]: inactive
- outcome [17]: inactive

Compound: CCN(CC)C(=O)N[C@@H]1C=C2c3cccc4[nH]cc(c34)C[C@@H]2N(C)C1
- Potency [1]: inactive
- Potency [3]: inactive
- Potency [13]: inactive
- Potency [14]: inactive
- Potency [4]: inactive
- Potency [15]: inactive
- Potency [5]: inactive
- Potency [18]: inactive
- Potency [6]: inactive
- Potency [7]: inactive
- Potency [8]: inactive
- Potency [9]: inactive
- Potency [16]: inactive
- outcome [17]: inactive
- Potency [10]: inactive

Compound: C=CC(=O)[O][Sn]([CH2]CCC)([CH2]CCC)[CH2]CCC
- Potency [1]: 0.486 µM (active)
- Potency [3]: 2.43 µM (active)
- Potency [12]: inactive
- Potency [14]: inactive
- Potency [15]: 13.7 µM (active)
- Potency [7]: 4.33 µM (active)
- Potency [9]: 2.45 µM (active)
- Potency [16]: 1.95 µM (active)
- Potency [10]: 13.5 µM (active)
- Potency [11]: 17.4 µM (active)

Compound: CCOP(=O)(Sc1ccccc1)Sc1ccccc1
- Potency [1]: inactive
- Potency [2]: inactive
- Potency [13]: inactive
- Potency [14]: inactive
- Potency [4]: inactive
- Potency [15]: inactive
- Potency [5]: inactive
- Potency [18]: inactive
- Potency [7]: inactive
- Potency [8]: inactive
- Potency [9]: inactive
- Potency [16]: inactive

Compound: CCCCC(CC)COC(=O)c1ccccc1C(=O)OCC(CC)CCCC (configuration not stated)
- Potency [1]: inactive
- Potency [13]: inactive
- Potency [14]: 27.3 µM (active)
- Potency [4]: inactive
- Potency [15]: inactive
- Potency [5]: inactive
- Potency [18]: 43.3 µM (active)
- Potency [9]: inactive
- Potency [16]: inactive
- Potency [10]: inactive
- Potency [11]: inactive

Compound: ClC1(Cl)C2(Cl)C3(Cl)C4(Cl)C(Cl)(Cl)C5(Cl)C3(Cl)C1(Cl)C5(Cl)C24Cl (configuration not stated)
- Potency [1]: inactive
- Potency [2]: inactive
- Potency [12]: inactive
- Potency [14]: inactive
- Potency [4]: inactive
- Potency [15]: inactive
- Potency [5]: inactive
- Potency [18]: inactive
- Potency [6]: inactive
- Potency [7]: inactive
- Potency [9]: inactive
- Potency [16]: inactive
- outcome [17]: inactive
- Potency [10]: inactive
- Potency [11]: inactive

Compound: Cc1c([N+](=O)[O-])c(C)c([N+](=O)[O-])c(C(C)(C)C)c1[N+](=O)[O-]
- Potency [1]: inactive
- Potency [3]: 27.3 µM (active)
- Potency [14]: inactive
- Potency [4]: inactive
- Potency [15]: inactive
- Potency [5]: inactive
- Potency [18]: inactive
- Potency [9]: inactive
- Potency [16]: inactive
- outcome [17]: inactive
- Potency [10]: inactive
- Potency [11]: inactive

Compound: CCOP(=S)(OCC)SC(CCl)N1C(=O)c2ccccc2C1=O (configuration not stated)
- Potency [19]: inactive
- Potency [20]: 30.6 µM (active)
- Potency [2]: inactive
- Potency [3]: inactive
- Potency [12]: inactive
- Potency [13]: inactive
- Potency [4]: inactive
- Potency [18]: inactive
- Potency [6]: 27.3 µM (active)
- Potency [7]: inactive
- Potency [9]: inactive
- Potency [16]: inactive
- outcome [17]: inactive

From PubChem BioAssay (Tox21)
